81 compounds from PubChem BioAssay (NCATS) can be followed below.

Records with an inconclusive call do not appear. Where a call stands in place of a potency, no number is given. Activity calls are given as the source filed them. Calls follow the shape of the dose curve; as a rule, active = well fitted curve in the direction sought with a large enough effect; inconclusive = small, poorly fitted or top-dose-only effect, or another doubt; inactive = no such curve, though single readings can be large; an effect the other way counts as inactive or inconclusive.

For experiment [1], the target named is Aldehyde dehydrogenase, mitochondrial (Homo sapiens) (UniProt P05091). The experiment can be described thus: qHTS for Inhibitors of the Aldehyde Dehydrogenase Family (ALDH2) Primary screen (AID 2061308). Also: nearly all actives have a fitted effect of over 55% in size. In general terms: Quantitative high-throughput screening tests each substance at several concentrations.
Experiment [2] deals with Retinaldehyde dehydrogenase 3 (Homo sapiens) (UniProt P47895). In words: qHTS for Inhibitors of the Aldehyde Dehydrogenase Family (ALDH1A3) Primary screen (AID 2061315).

Regarding `Cc1csc(CNc2ncnc3ccc(-c4ccc5c(c4)OCO5)cc23)n1`, the Potency result in experiment [1] and in experiment [2] was “inactive” in each case.
`Cc1cc(C)nc(NC(=S)N2CCN(c3cc(C(F)(F)F)nc4ccccc34)CC2)c1`: the Potency result in experiment [1] and in experiment [2] was “inactive” in each case.
In the case of `O=C(/C=C/c1ccc(F)cc1)Nc1cccc([S+](=O)([O-])Nc2ccccc2F)c1`, the Potency result in experiment [1] and in experiment [2] was “inactive” in each case.
As to `O=C(Cc1nc2ccc(Cl)cc2[nH]1)Nc1ccc(S(=O)(=O)Nc2nccs2)cc1`, the Potency entry in experiment [1] and in experiment [2] was “inactive” in each case.
Take `CCN1CCN(C(=O)CCN(CC(C)C)c2nc(-c3cccs3)nc3ccccc23)CC1`: the Potency entry in experiment [1] and in experiment [2] was “inactive” each time.
Turning to `Cc1ccc(S(=O)(=O)NCC(=O)Nc2nc(-c3ccccc3)cs2)cc1`, the Potency result in experiment [1] and in experiment [2] was “inactive” throughout.
Regarding `COc1cc(NC(=O)C(OC(=O)CNC(=O)c2ccccc2)c2ccccc2)cc(OC)c1` (configuration not stated), the Potency result in experiment [1] and in experiment [2] was “inactive” each time.
With `O=C(Nc1ccc(F)c(C(F)(F)F)c1)Nc1nnc(-c2ccncc2)o1`, the Potency entry in experiment [1] and in experiment [2] was “inactive” each time.
As to `Brc1cnc2nc(SCc3ccccc3)[nH]c2c1`, the Potency result in experiment [1] and in experiment [2] was “inactive” each time.
With `Cc1ccnc(NC(=S)N2CCCc3ccc(C(F)(F)F)cc32)c1`, the Potency result in experiment [1] and in experiment [2] was “inactive” in each case.
For the compound `Cc1cc(C)nc(NC(=S)N2CCN(c3cnccn3)CC2)c1`, the Potency result in experiment [1] and in experiment [2] was “inactive” each time.
With `COc1cccc(NS(=O)(=O)c2ccc(NCc3cccc(OC)c3O)cc2)c1`, the Potency entry in experiment [1] and in experiment [2] was “inactive” in each case.
In the case of `Nc1ccccc1CNc1ccc(S(=O)(=O)Nc2nccs2)cc1`, the Potency entry in experiment [1] and in experiment [2] was “inactive” in each case.
Take `Cc1cc(C)nc(NC(=S)N2CCN(c3ccc(Cl)c(C(F)(F)F)c3)CC2)c1`: the Potency result in experiment [1] and in experiment [2] was “inactive” in each case.
On to `CC(=O)Nc1sc2c(c1-c1cccs1)CCNC2`, for which the Potency result in experiment [1] and in experiment [2] was “inactive” each time.
On to `FC(F)(F)c1cccc(CSc2nc3ncc(Br)cc3[nH]2)c1`, for which the Potency entry in experiment [1] and in experiment [2] was “inactive” in each case.
Take `C/C1=C\CCC2=CC(OC2=O)C(C)(C)/C=C/C1=O` (configuration not stated): the Potency entry in experiment [1] and in experiment [2] was “inactive” each time.
In the case of `CN(C)S(=O)(=O)c1ccc(-c2nc(NCc3ccc(-c4ccnc(C(F)(F)F)c4)cc3)c3ccccc3n2)cc1`, the Potency result in experiment [1] and in experiment [2] was “inactive” throughout.
Regarding `Cc1nc(N2CCOCC2)c2nc(-c3ccccc3)n(C(C)CN(C)C)c2n1` (configuration not stated), the Potency result in experiment [1] and in experiment [2] was “inactive” each time.
As for `NC(=O)c1cccc(-c2noc(-c3ccccc3C(F)(F)F)n2)c1`, the Potency entry in experiment [1] and in experiment [2] was “inactive” in each case.
Regarding `Nc1nc(N)c2c(OCC3CCN(Cc4ccccc4F)CC3)cccc2n1`, the Potency result in experiment [1] and in experiment [2] was “inactive” in each case.
Regarding `Cc1cc2c(s1)c1cnn(Cc3cc(F)ccc3F)c(=O)c1n2C`, the Potency entry in experiment [1] and in experiment [2] was “inactive” each time.
On to `Cc1c([S+](=O)([O-])N2CCN([S+](=O)([O-])c3c(F)cccc3F)CC2)sc2ccc(Cl)cc12`, for which the Potency entry in experiment [1] and in experiment [2] was “inactive” in each case.
Regarding `O=C(COC(=O)CNC(=O)c1ccccc1Cl)Nc1ccccc1Cl`, the Potency result in experiment [1] and in experiment [2] was “inactive” in each case.
Turning to `Cc1cc(C)n2ncc(C(=O)NC3CCCCC3)c2n1`, the Potency entry in experiment [1] and in experiment [2] was “inactive” throughout.
Regarding `CC(C)(C)c1ccc(Nc2nc(C#N)nc(NC3CCCC3)n2)cc1`, the Potency entry in experiment [1] and in experiment [2] was “inactive” in each case.
As for `CC(=O)Nc1sc2c(c1-c1nc3ccccc3s1)CCN(C)C2`, the Potency result in experiment [1] and in experiment [2] was “inactive” each time.
On to `COc1ccc(-c2nc3ccccc3c(=O)n2Cc2ccccc2)cc1COc1ccc(NC(C)=O)cc1`, for which the Potency result in experiment [1] and in experiment [2] was “inactive” in each case.
`CC(C)c1ccccc1-c1ncc(F)c(NCC2CCN(c3cnccn3)C2)n1` (configuration not stated): the Potency result in experiment [1] and in experiment [2] was “inactive” each time.
As for `O=C(Cc1ccccc1)NC(c1ccco1)c1cc(Cl)c2cccnc2c1O` (configuration not stated), the Potency entry in experiment [1] and in experiment [2] was “inactive” in each case.
As to `Cc1cc(Nc2c(Nc3nnc(-c4ccncc4)s3)c(=O)c2=O)ccc1Cl`, the Potency entry in experiment [1] and in experiment [2] was “inactive” in each case.
With `CCCn1c(-c2ccc(F)cc2)nc2c(NC(C)CN(C)C)nc(C)nc21` (configuration not stated), the Potency result in experiment [1] and in experiment [2] was “inactive” each time.
Turning to `CC1CC1C(=O)Nc1ccc([S+](=O)([O-])Nc2nccs2)cc1` (configuration not stated), the Potency result in experiment [1] and in experiment [2] was “inactive” throughout.
Turning to `Clc1ccc2ncc(-c3cccc(NC4CCNCC4)n3)n2c1`, the Potency entry in experiment [1] and in experiment [2] was “inactive” each time.
As to `COc1ccc2cc3c(NC(=O)c4ccco4)nn(C)c3nc2c1`, the Potency entry in experiment [1] and in experiment [2] was “inactive” in each case.
Take `Cc1ccccc1C(=O)N1CCc2cc(-n3cc(NC(=O)Cc4ccccc4)cn3)ccc21`: the Potency entry in experiment [1] and in experiment [2] was “inactive” each time.
On to `Cc1ccc(NS(=O)(=O)c2cc3c(cc2Cl)NC(=O)C3)cc1C`, for which the Potency entry in experiment [1] and in experiment [2] was “inactive” each time.
Turning to `COc1cccc(NC(=S)N2CCN(c3cc(C(F)(F)F)cc(C(F)(F)F)c3)CC2)n1`, the Potency entry in experiment [1] and in experiment [2] was “inactive” throughout.
With `CCCn1c(-c2ccc(F)cc2)nc2c(N3CCC(N(C)C)C3)nc(C)nc21` (configuration not stated), the Potency result in experiment [1] and in experiment [2] was “inactive” each time.
Turning to `O=C(c1ccc2c(c1)ncn2-c1cccc(Cl)c1)N1CCCCC1`, the Potency result in experiment [1] and in experiment [2] was “inactive” each time.
On to `NC(=O)C1CCN(c2cc(-c3ccc4c(c3)OCCCO4)ncn2)CC1`, for which the Potency result in experiment [1] and in experiment [2] was “inactive” throughout.
For `O=C(OCC#CCSc1nnc(-c2ccccc2Cl)o1)c1ccc(F)cc1`, the Potency entry in experiment [1] and in experiment [2] was “inactive” in each case.
With `Cc1ccc(-c2nccc(=O)n2CC(=O)N(C)C(C)c2ccco2)cc1` (configuration not stated), the Potency result in experiment [1] and in experiment [2] was “inactive” in each case.
In the case of `Cn1c(=O)c2c(nc(CN3CCN(C(=O)C4CC4)CC3)n2Cc2cccc(F)c2)n(C)c1=O`, the Potency entry in experiment [1] and in experiment [2] was “inactive” throughout.
Consider `CN1CCN(Nc2nn3c(=O)c4ccccc4nc3s2)CC1`, for which the Potency result in experiment [1] and in experiment [2] was “inactive” in each case.
As for `O=S(=O)(c1ccc2c(c1)OCCO2)N1CCN(S(=O)(=O)c2c(F)cccc2F)CC1`, the Potency entry in experiment [1] and in experiment [2] was “inactive” throughout.
For the compound `CC(=O)Nc1sc2c(c1-c1ccc3c(c1)CCO3)CCNC2`, the Potency entry in experiment [1] and in experiment [2] was “inactive” throughout.
For `COc1ccc(C2Nc3ccccc3C(=O)N2Cc2ccccc2)cc1Oc1ccc(NC(C)=O)cc1` (configuration not stated), the Potency result in experiment [1] and in experiment [2] was “inactive” in each case.
Take `C[n+]1cc(C(O)(c2ccccc2)c2ccccc2)n2ccccc21`: the Potency entry in experiment [1] and in experiment [2] was “inactive” each time.
On to `O=C(NCCc1ccc(OCC(F)(F)F)c(OCC(F)(F)F)c1)c1cc2sccc2n1Cc1ccccc1`, for which the Potency result in experiment [1] and in experiment [2] was “inactive” throughout.
`Cc1cccc2oc(NC3=NC(c4[nH]ncc4Cl)C4=C(CCCC4=O)N3)nc12` (configuration not stated): the Potency entry in experiment [1] and in experiment [2] was “inactive” throughout.
With `O=C(CSc1nc2ccc(S(=O)(=O)N3CCOCC3)cc2[nH]1)N1CCOCC1`, the Potency entry in experiment [1] and in experiment [2] was “inactive” in each case.
Take `C=Cc1ccc(C(=O)N2CCCC(CCC(=O)N3CCN(c4ccccn4)CC3)C2)cc1` (configuration not stated): the Potency result in experiment [1] and in experiment [2] was “inactive” in each case.
On to `Cc1ccsc1C1N=C(Nc2nc3ccccc3o2)NC2=C1C(=O)CCC2` (configuration not stated), for which the Potency result in experiment [1] and in experiment [2] was “inactive” throughout.
In the case of `O=C(Cn1nc(-c2ccccc2)ccc1=O)NCCc1ccccc1`, the Potency entry in experiment [1] and in experiment [2] was “inactive” throughout.
`O=C(Nc1nnc(-c2ccncc2)s1)Nc1cc(C(F)(F)F)ccc1F`: the Potency result in experiment [1] and in experiment [2] was “inactive” throughout.
As to `COCCN(CCOC)c1nc(C)nc2c1nc(-c1ccccc1)n2CCCN(C)C`, the Potency result in experiment [1] and in experiment [2] was “inactive” each time.
`O=C1c2ccccc2C(=O)N1c1cccnc1`: the Potency result in experiment [1] and in experiment [2] was “inactive” throughout.
As for `Nc1nc(NCc2ccc(-c3cccnc3)cc2)c2ccccc2n1`, the Potency result in experiment [1] and in experiment [2] was “inactive” each time.
In the case of `CCCn1c(-c2ccc(F)cc2)nc2c(NC3CC4CCC(C3)N4C)nc(C)nc21` (configuration not stated), the Potency result in experiment [1] and in experiment [2] was “inactive” throughout.
As for `O=C(O)c1ccc(S(=O)(=O)N[C@H](Cc2c[nH]c3ccccc23)C(=O)O)cc1`, the Potency entry in experiment [1] and in experiment [2] was “inactive” in each case.
As for `Cc1ccc(S(=O)(=O)Nc2ccc(Cl)cc2C(=O)Nc2nc(-c3ccccc3)cs2)cc1`, the Potency entry in experiment [1] and in experiment [2] was “inactive” each time.
Regarding `Cc1cc(C)nc(NC(=S)N2CCN(c3ncc(Cl)cc3Cl)CC2)c1`, the Potency entry in experiment [1] and in experiment [2] was “inactive” in each case.
With `CCCCC(O)C(=O)Nc1cc(C(F)(F)F)ccc1Cl` (configuration not stated), the Potency entry in experiment [1] and in experiment [2] was “inactive” each time.
As to `O=C(NCc1cccnc1)C1CCN(S(=O)(=O)c2cccs2)CC1`, the Potency result in experiment [1] and in experiment [2] was “inactive” throughout.
For the compound `C=C1C(=O)OC2CC3(C)C(O)C(=O)C=C(C)C3CC12` (configuration not stated), the Potency result in experiment [1] and in experiment [2] was “inactive” in each case.
Take `Cc1cccc(-n2cnc3cc(C(=O)NC4CCCC4)ccc32)c1`: the Potency entry in experiment [1] and in experiment [2] was “inactive” in each case.
Consider `O=C(OCC#CCSc1nnc(-c2cccc3ccccc23)s1)c1cccs1`, for which the Potency result in experiment [1] and in experiment [2] was “inactive” throughout.
For `CC(=O)Nc1ccc(NC(=O)c2cnn3c(C)cc(C)nc23)cc1`, the Potency entry in experiment [1] and in experiment [2] was “inactive” in each case.
Regarding `N#Cc1ccccc1CCc1nc2ncc(Br)cc2[nH]1`, the Potency result in experiment [1] and in experiment [2] was “inactive” each time.
Take `O=C(NNC(=O)c1cc2ccccc2[nH]1)OCc1ccccc1`: the Potency result in experiment [1] and in experiment [2] was “inactive” throughout.
On to `N#Cc1ccc(NS(=O)(=O)c2ccc(NC(=O)Cc3ccc(Cl)c(Cl)c3)cc2)cc1`, for which the Potency result in experiment [1] and in experiment [2] was “inactive” throughout.
On to `Cc1cc(C)nc(NC(=S)N2CCN(c3ncc(C(F)(F)F)cc3Cl)CC2)c1`, for which the Potency result in experiment [1] and in experiment [2] was “inactive” in each case.
For `COCC(=O)NCCc1nc2ccccc2n1CCOc1ccc(C)cc1`, the Potency result in experiment [1] and in experiment [2] was “inactive” in each case.
Regarding `Oc1ccc(-c2nn[nH]n2)c2cccnc12`, the Potency result in experiment [1] and in experiment [2] was “inactive” throughout.
As to `Cc1cccc(CNc2ccnc(-c3cccc(C(F)(F)F)c3)n2)c1`, the Potency result in experiment [1] and in experiment [2] was “inactive” throughout.
In the case of `CCn1cnc2c(NCCc3cccnc3)nc(C#N)nc21`, the Potency entry in experiment [1] and in experiment [2] was “inactive” each time.
As to `O=C(NCc1ccccc1)n1cc(P(=S)(c2ccccc2)c2ccccc2)c2ccccc21`, the Potency entry in experiment [1] and in experiment [2] was “inactive” in each case.
Turning to `Cc1ccnc(NC(=S)N2CC3CN(c4ncc(C(F)(F)F)cc4Cl)CC3C2)c1` (configuration not stated), the Potency result in experiment [1] and in experiment [2] was “inactive” in each case.
Regarding `COc1ccc([S+](=O)([O-])N2CCCN([S+](=O)([O-])c3ccc(OC)c(N)c3)CC2)cc1N`, the Potency result in experiment [1] and in experiment [2] was “inactive” throughout.
Take `COc1cccc(C2=Nn3c(nnc3-c3cc(OC)cc(OC)c3)SC2)c1`: the Potency result in experiment [1] and in experiment [2] was “inactive” each time.
